In the antibiotic and cytotoxicity screens of Wong et al. (2023):
Among all 39,000 compounds or so, about 1,500 (3.8%) were called active. The entries come from a sample that favours actives as a whole.

The molecules below were run on HSkMC (human skeletal muscle cells) (assay: cytotoxicity call (relative viability < 0.9)). Conditions: 10 µM.
For `Cc1noc(C)c1NC(=O)Nc1ccc2c(c1)C(=O)N([C@@H](C)CO)C[C@@H](C)[C@@H](CN(C)C(=O)NC(C)C)O2`, the cytotoxicity call was “inactive”. In the case of `C1CCC(C(CC2CCCCN2)C2CCCCC2)CC1.O=C(O)C=CC(=O)O` (stereo unspecified), the cytotoxicity call is reported as “active”. In the case of `CC12CCC3c4ccc(O)cc4CCC3C1CCC2O` (stereo unspecified), the cytotoxicity call is reported as “inactive”. With `C[C@@H]1CN([C@@H](C)CO)C(=O)c2cc(NC(=O)Nc3ccc(F)cc3)ccc2O[C@H]1CN(C)S(=O)(=O)c1cn(C)cn1` the cytotoxicity call was “inactive”. In the case of `CCc1nc2ccc(C(=O)NC3CCN(Cc4ccccc4)CC3)cn2c1N(C)CCN1CCOCC1`, the cytotoxicity call is reported as “inactive”. For `Cc1ncc[nH]1`, the cytotoxicity call was “inactive”. For `CC(=O)OC1CCC2(C)C(CCC3C2CCC2(C)C3CC3OC4(CCC(C)CO4)C(C)C32)C1` (stereo unspecified), the cytotoxicity call was “inactive”. For `Cc1ccc(S(=O)(=O)Nc2ccc3c(c2)C(=O)N([C@H](C)CO)C[C@H](C)[C@@H](CN(C)Cc2ccc(Cl)c(Cl)c2)O3)cc1`, the cytotoxicity call was “inactive”. `Cc1ccc(/C=N/N(C)C2=NCCN2)o1` was tested, and the cytotoxicity call was “inactive”. `C[C@@H]1CN([C@@H](C)CO)C(=O)c2cc(NC(=O)Cn3cnnn3)ccc2O[C@@H]1CN(C)Cc1ccccc1` was tested, and the cytotoxicity call was “inactive”. For `CC(C)NC(=O)N(C)C[C@@H]1OCCCC[C@H](C)Oc2ccc(NC(=O)Nc3ccc(C(F)(F)F)cc3)cc2C(=O)N([C@H](C)CO)C[C@@H]1C`, the cytotoxicity call was “active”. In the case of `CN1CCN(C(=O)[C@H]2[C@H](CO)[C@H]3Cn4c(ccc(C5=CCCC5)c4=O)[C@@H]2N3S(C)(=O)=O)CC1`, the cytotoxicity call is reported as “inactive”. For `COc1ccc(C#Cc2cnc3c(c2)C(=O)N([C@H](C)CO)C[C@H](C)[C@H](CN(C)CC2CCOCC2)O3)cc1`, the cytotoxicity call was “inactive”. For `C[C@@H]1CN([C@H](C)CO)C(=O)Cc2cc(NC(=O)CCC(F)(F)F)ccc2O[C@H]1CN(C)Cc1ccc(Oc2ccccc2)cc1`, the cytotoxicity call was “inactive”. In the case of `Cc1ccc(S(=O)(=O)N(C)C[C@@H]2OCCCC[C@H](C)Oc3ccc(NS(=O)(=O)c4ccc(Cl)cc4)cc3C(=O)N([C@@H](C)CO)C[C@H]2C)cc1`, the cytotoxicity call is reported as “inactive”. For `CC(/C=C/C(=O)NO)=C\c1ccccc1OCc1cn(C[C@@H]2CCCN2S(=O)(=O)c2ccc(C)cc2)nn1`, the cytotoxicity call was “inactive”. With `C[C@@H]1CN([C@H](C)CO)C(=O)c2cc(NS(=O)(=O)c3ccc(F)cc3)ccc2O[C@@H]1CN(C)Cc1ccc(Cl)c(Cl)c1` the cytotoxicity call was “inactive”. `Cc1c(-c2ccnn2C)cc(C(=O)NCc2ccc(S(C)(=O)=O)cn2)c(=O)n1-c1cccc(C(F)(F)F)c1` was tested, and the cytotoxicity call was “inactive”. In the case of `CC(C)NC(=O)N(C)C[C@@H]1Oc2ccc(NS(=O)(=O)c3ccc(Cl)cc3)cc2CC(=O)N([C@H](C)CO)C[C@@H]1C`, the cytotoxicity call is reported as “inactive”. With `COc1ccc(CN(C)C[C@@H]2Oc3ccc(NC(=O)CCN4CCOCC4)cc3CC(=O)N([C@@H](C)CO)C[C@@H]2C)cc1` the cytotoxicity call was “inactive”. For `Cc1c2oc3c(C)ccc(C(=O)OC(C)C4NC(=O)C(C(C)C)N(C)C(=O)CN(C)C(=O)C5CCCN5C(=O)C(C(C)C)NC4=O)c3nc-2c(C(=O)OC(C)C2NC(=O)C(C(C)C)N(C)C(=O)CN(C)C(=O)C3CCCN3C(=O)C(C(C)C)NC2=O)c(N)c1=O` (stereo unspecified), the cytotoxicity call was “inactive”. With `C[C@H](CO)N1C[C@H](C)[C@H](CN(C)Cc2ccc(Cl)c(Cl)c2)Oc2ccc(NS(=O)(=O)c3cccs3)cc2CC1=O` the cytotoxicity call was “inactive”. With `C=C(/C=C/CNS(=O)(=O)c1ccc(C)cc1)[C@H](O)[C@H]1CCCN1S(=O)(=O)c1ccccc1[N+](=O)[O-]` the cytotoxicity call was “inactive”. With `COCC(=O)N1C[C@@H](C)[C@@H](OC)CN(C)C(=O)c2cc(NC(=O)c3ccc(OC)cc3)ccc2OC[C@@H]1C` the cytotoxicity call was “inactive”. `C[C@@H]1CN([C@@H](C)CO)C(=O)Cc2cc(NS(=O)(=O)c3cccs3)ccc2O[C@H]1CN(C)Cc1ccc(Cl)c(Cl)c1` was tested, and the cytotoxicity call was “inactive”. In the case of `C[C@@H]1CCCCO[C@@H](CN(C)C(=O)NC2CCCCC2)[C@H](C)CN([C@@H](C)CO)C(=O)c2cc(NS(=O)(=O)c3ccc(F)cc3)ccc2O1`, the cytotoxicity call is reported as “inactive”. With `COc1ccc(CN(C)C[C@H]2OCCCC[C@@H](C)Oc3ccc(NS(=O)(=O)c4ccc(OC)cc4)cc3C(=O)N([C@@H](C)CO)C[C@H]2C)cc1` the cytotoxicity call was “inactive”. `C[C@@H]1CCCCO[C@@H](CN(C)C(=O)Nc2cccc3ccccc23)[C@H](C)CN([C@@H](C)CO)C(=O)c2cc(NC(=O)Nc3ccc(C(F)(F)F)cc3)ccc2O1` was tested, and the cytotoxicity call was “inactive”. `Cc1ccc(S(=O)(=O)Nc2ccc3c(c2)CC(=O)N([C@H](C)CO)C[C@@H](C)[C@@H](CN(C)Cc2ccc(C(F)(F)F)cc2)O3)cc1` was tested, and the cytotoxicity call was “active”. With `Nc1ncnc2c1ncn2[C@@H]1O[C@H](CO)[C@@H](O)[C@H]1O` the cytotoxicity call was “inactive”. `Cc1ccc(S(=O)(=O)Nc2ccc3c(c2)C(=O)N([C@H](C)CO)C[C@H](C)[C@H](CN(C)CC2CCCCC2)OCCCC[C@H](C)O3)cc1` was tested, and the cytotoxicity call was “active”. For `CC[C@@H](C)n1ncn(-c2ccc(N3CCN(c4ccc(OC[C@H]5CO[C@](Cn6cncn6)(c6ccc(Cl)cc6Cl)O5)cc4)CC3)cc2)c1=O`, the cytotoxicity call was “inactive”. In the case of `COc1ccc(CN(C)C[C@@H]2OCCCC[C@H](C)Oc3ccc(NC(=O)NC(C)C)cc3C(=O)N([C@H](C)CO)C[C@H]2C)cc1`, the cytotoxicity call is reported as “inactive”. With `C[C@H](CO)N1C[C@H](C)[C@H](CN(C)C(=O)Nc2ccc(C(F)(F)F)cc2)Oc2ccc(NC(=O)Nc3ccccc3)cc2C1=O` the cytotoxicity call was “active”. In the case of `C[C@@H]1CN([C@H](C)CO)C(=O)Cc2cc(NC(=O)Cc3cn(C)c4ccccc34)ccc2O[C@H]1CN(C)Cc1ccc(Cl)c(Cl)c1`, the cytotoxicity call is reported as “active”. In the case of `Cc1cccc(C(=O)N2CCC[C@@H](Cn3cc(C(C)(C)N)nn3)C2)c1C`, the cytotoxicity call is reported as “inactive”.
